Compound activity (PubChem)
The list is not random: actives were taken first. Their share in the collection is about 21%.
Cycloheximide cs: Cycloheximide Counterscreen for Small Molecule Inhibitors of Shiga Toxin; cell reporter, cycloheximide protein synthesis inhibition counterscreen; max response, %; hit rate 12% among 300,000; AID 2314, 2010; in the data active means max response mostly above about 13%, no sharp cut-off; inactive means mostly below about 14%; further: read at 38.3 µM for the half of the compounds with a filed dose; 0% is about no effect
Pf growth 96h: Primary qHTS for delayed death inhibitors of the malarial parasite plastid, 96 hour incubation; P. falciparum luciferase reporter growth, 96 h; Potency, µM (top dose mostly 28.7 µM), inactives show at the top dose activity change, negative = inhibition, most hits filed as inhibitors; hit rate 6.9% among 320,000; AID 504834, 2011; further: potency means the concentration at half of the fitted maximal effect; on the % scale 0 is the no-effect control and ±100 the full control effect
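Erythrocytes infected with luciferase-expressing P. falciparum were dispensed at 2% hematocrit and 0.05% parasitemia (final), then incubated with compounds 96 hours at 37 C in 5% CO2. Luminescence after detection reagent addition reported growth.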
NS1 function inh: qHTS Assay for Inhibitors of Influenza NS1 Protein Function; Potency, µM (top dose mostly 46.1 µM), for inactives: at the top dose activity, positive = more growth; hit rate 0.4% among 270,000; calls by dose curve; further: potency means the concentration at half of the fitted maximal effect; actives are rising curves; nearly all actives have a fitted effect of over 50% in size
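S. cerevisiae expressing influenza A NS1, grown in glucose, washed, then diluted 1:100 into pH 6.0 -URA galactose medium with 23 nl compound. Growth recovery read as OD600; NS1-free strain serves as control.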
Sm TGR inh: qHTS Assay for the Inhibitors of Schistosoma Mansoni Peroxiredoxins; Schistosoma mansoni thioredoxin glutathione reductase (TGR), Q962Y6; purified TGR, DTNB reduction, TNB absorbance 405 nm; Potency, µM (top dose mostly 114 µM), inactives show at the top dose activity change, negative = inhibition, most hits filed as inhibitors; hit rate 3% among 360,000; AID 485364, 2010; further: potency means the concentration at half of the fitted maximal effect; on the % scale 0 is the no-effect control and ±100 the full control effect; nearly all actives have a fitted effect of over 60% in size
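TGR 20 nM + NADPH 100 uM (dispensed conc.), cpd preinc 15 min RT; start with NADPH (500 uM addition) then DTNB (15 mM addition). Kinetic TNB absorbance, 405 nm filter. Four-parameter Hill fit across titration.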
Pf growth 48h: Primary qHTS for delayed death inhibitors of the malarial parasite plastid, 48 hour incubation. hit rate 5.9% among 310,000. Potency, µM (doses to about 28.7 µM), without a hit: top-dose activity change, negative = inhibition, hits mostly inhibitors. AID 504832, 2011. P. falciparum luciferase growth in erythrocytes, 48 h; further: potency means the concentration at half of the fitted maximal effect; on the % scale 0 is the no-effect control and ±100 the full control effect
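Luciferase-expressing P. falciparum in infected erythrocytes (2% hematocrit, 0.1% parasitemia final) in RPMI 1640/0.5% Albumax were exposed to compound for 48 hours at 37 C, 5% CO2; growth read as luminescence.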
Shiga toxin inh: A qHTS for Small Molecule Inhibitors of Shiga Toxin; inhibition, % at 38.7 µM; Vero cells, Shiga toxin protein synthesis inhibition reporter; hit rate 9.2% among 290,000; in the data active means inhibition mostly above about 28%, no sharp cut-off; inactive means mostly below about 43%; further: 0% is about no effect
Starred values were filed as active, the others as inactive; i = inactive; ? = inconclusive; / = no result given; + = active, no number. Unless noted, the call rests on the fitted dose curve; in most records, active means well fitted curve in the direction sought with a large enough effect; inconclusive means small, poorly fitted or top-dose-only effect, or another doubt; inactive means no such curve, though single readings can be large; an effect the other way counts as inactive or inconclusive.

SMILES | Cycloheximide cs | Pf growth 96h | NS1 function inh | Sm TGR inh | Pf growth 48h | Shiga toxin inh
Cc1cccc(C(=O)N2CCCCCC2)c1 | -1.3 | ? | -1.6% | -7.9% | / | -7.0
O=C(CCCN1CCC(C(=O)c2ccc(F)cc2)CC1)c1ccc(F)cc1 | -1.1 | -7.4% | 4.0% | -18.0% | ? | -12.4
CS(=O)(=O)NCCCNc1ccc(C(F)(F)F)cc1[N+](=O)[O-] | 14.8 | 91.9% | 3.4% | -23.3% | ? | 19.4
O=C(NC1=NCCS1)NC12CC3CC(CC(C3)C1)C2 | -2.9 | 1.17µM* | -125.8% | -9.2% | -0.2% | 0.9
CSc1ccc(C2C(C#N)=C(N)Oc3c2ccc(=O)c2c(C)oc(C)c32)cc1 (stereo not given) | 2.1 | -11.3% | ? | 28.2µM* | ? | -9.8
CCOC(=O)[C@H]1[C@H]2COc3cc(OC)ccc3[C@@H]2N2C(=O)CN(Cc3ccco3)C(=O)[C@@]12C | / | -2.1% | / | 17.8µM* | ? | /
CN(C)c1ccc(Nc2ncnc3sc4c(c23)CCCC4)cc1 | / | / | / | -2.3% | / | /
O=C(CSc1nc2c(sc3ccccc32)c(=O)n1Cc1ccccc1)NCC1CCCO1 (stereo not given) | -5.3 | -7.5% | 0.9% | 3.1% | / | -11.7
O=C(NC1CCN(Cc2ccccc2)CC1)c1cn(-c2ccccc2)nc1-c1cccnc1 | / | 2.33µM* | / | 0.7% | 3.7µM* | /
COc1ccc2nc(C)cc(SCC(=O)N/N=C/c3ccccc3)c2c1 | -2.7 | 4.15µM* | 16.4% | 3.2% | -21.1% | -15.7
COc1ccccc1OCCNC(=O)c1ccc2c(c1)CCC2 | 23.6* | 63.9% | -21.8% | 0.7% | 88.2% | 64.5*
Cc1cccc(C2c3[nH]c4ccccc4c3CCN2C(=O)c2cc(CC(C)C)nc(C)n2)n1 (stereo not given) | -2.2 | ? | -7.5% | -0.8% | 11.7µM* | -5.3
COc1cc2[nH]c3c(N4CCN(c5ccccn5)CC4)ncnc3c2cc1OC | -3.8 | 14.7µM* | -35.2% | -29.2% | 9.28µM* | -7.8
Cc1ccc(N(CCC#N)C(=O)CSc2nc3ccccc3c(=O)[nH]2)cc1 | / | ? | / | -3.1% | ? | /
CC(/C=N\NC(=O)c1ccc2c(c1)OCO2)c1ccccc1 (stereo not given) | 26.8* | 4.5% | 4.9% | -8.3% | 15.7% | 45.5*
COc1ccccc1C(=O)NC(=S)/C=C1/N(C)c2ccccc2C1(C)C | 14.0* | ? | 12.3% | -3.0% | ? | 44.0
Cc1c(CCNC(=O)c2ccc(Br)o2)sc2nc(-c3ccc(F)cc3)nn12 | / | / | / | 8.0% | / | /
Cc1cc(C)c2nc(SCc3ccc([N+](=O)[O-])cc3)nc(C)c2c1 | -7.5 | 13.1µM* | 10.1% | -1.4% | -22.5% | -34.0
CN(C)CCN(C(=O)C1CCN(S(=O)(=O)c2cccs2)CC1)c1nc2ccccc2s1 | / | 29.1% | / | -9.1% | 23.2% | /
CCOC(=O)c1c(C)n(C)c2ccc(OCC(O)CNC(CC)CO)cc12 (stereo not given) | -2.1 | 2.08µM* | 1.8% | -10.3% | ? | 6.3
COc1cccc(NC(=O)CSCc2cc(=O)n3nc(C4CC4)sc3n2)c1 | -6.7 | ? | -1.2% | 0.6% | -3.2% | -6.6
COc1ccc(N(C(=O)c2cccc(C)c2)S(=O)(=O)c2ccc3c(c2)n(C)c(=O)n3C)cc1 | / | / | / | 4.1% | / | /
c1ccc2sc(N3CN(CCN4CCOCC4)CN(c4nc5ccccc5s4)C3)nc2c1 | 8.0 | 42.4% | -62.5% | -16.3% | -5.7% | 17.5
c1ccc(CCNc2ccccc2)cc1 | 20.7* | 24.8% | 1.5% | -0.8% | 4.1% | 31.0
Cc1cccc(NC(=O)CSc2nc3ccccc3nc2N2CCCC2)c1 | 9.6 | 32.2% | 19.6% | 5.9% | ? | 14.5
SMILES | Cycloheximide cs | Pf growth 96h | NS1 function inh | Sm TGR inh | Pf growth 48h | Shiga toxin inh
O=C(N/N=C/c1ccccc1[N+](=O)[O-])C(=O)N1CCCC1 | 20.0* | -6.4% | 3.7% | -4.0% | 72.5% | 51.7*
CCOC(=O)C1=C(C)OC(N)=C(C#N)C1c1cc(C)sc1C (stereo not given) | -3.2 | 4.0% | 3.0% | 22.1% | -17.1% | 8.6
CCc1ccc(CNC(=O)CCN2C(=O)COc3ccccc32)cc1 | / | / | / | 6.6% | / | /
CCN(CC)C(=O)c1[nH]cnc1C(=O)N[C@@H](Cc1ccccc1)C(=O)OC(C)(C)C | -2.3 | ? | -10.1% | 3.2% | -0.5% | -1.4
COc1ccc(C2=NS(=O)(=O)N(C)C(C(=O)N3CCN(C)CC3)=C2)cc1 | -3.4 | 28.8% | 0.6% | -2.8% | 24.8% | -3.4
Cc1nnc(NC(=O)CCC(=O)NCc2cccs2)s1 | 6.0 | 6.8% | 11.5% | 10.1% | 69.0% | -7.2
O=C(Nc1cccc(F)c1)N1CCC(c2ccccc2)CC1 | 41.4* | -15.1% | -10.2% | -16.4% | ? | 73.7*
Cc1cccc(Nc2nnc(SC(C)C(=O)NC3CC3)s2)c1 (stereo not given) | / | 10.4µM* | / | -0.6% | 13.1µM* | /
CCc1ccc(C(=O)NC(=S)Nc2ccc3c(c2)OCCO3)cc1 | 41.3* | 8.28µM* | 16.6% | -24.7% | 182.5% | 71.8*
CS(=O)(=O)Nc1ccc(C(=O)NCCSCc2ccco2)cc1 | -2.4 | / | -2.3% | ? | 11.7% | 50.5
COc1ccc(NC(=O)CN(C)C(=O)c2csc3c2CCCC3)cc1 | / | 22.9% | / | -1.1% | -1.2% | /
CC(=O)NCc1ccc(C(=O)CCl)cc1 | 0.9 | -19.6% | / | 11.2µM* | -4.7% | -8.9
Cc1cccc(OCCn2c(-c3ccc(Cl)cc3)nc3ccccc3c2=O)c1C | / | / | / | 6.0% | / | /
CN1/C(=C\C(=S)NC(=O)c2ccccc2Cl)C(C)(C)c2ccccc21 | -2.6 | ? | -2.8% | -2.7% | ? | 40.2
CC1CCc2nn(CC(=O)NC3CCCC(C)C3C)cc2C1 (stereo not given) | 8.2 | 0.37µM* | -39.0% | 4.1% | 6.8% | 9.1
O=C(CCCn1c(SCC(=O)NC2CCCCC2)nc2ccccc2c1=O)NCC1CCCO1 (stereo not given) | -2.3 | 11.7µM* | 4.3% | 5.1% | ? | -10.7
Cc1oc(C)c2c(=O)ccc3c(c12)OC(N)=C(C#N)C3c1ccccc1Cl (stereo not given) | 7.6 | 63.1% | 9.3% | ? | ? | -6.1
COC(=O)N/N=C/c1cccc(OCCSc2ccc(Cl)cc2)c1 | 34.4* | -48.6% | -10.8% | -15.0% | 45.5% | 60.3*
Cc1ccc(S(=O)(=O)C2(C(=O)NCCc3ccccc3)CC2)cc1 | 5.2 | -6.4% | -5.7% | 14.3% | -18.3% | 23.1
CC(C)OCCCN(Cc1ccco1)C(=O)c1cc2c(s1)-c1ccccc1OC2 | / | / | / | 2.4% | / | /
O=C(Cc1nc2ccccc2s1)c1ccc(O)cc1O | 40.5* | 50.7% | -55.2% | ? | ? | 64.6*
O=[N+]([O-])c1cccc(CSc2nc3ccccc3[nH]2)c1 | 13.2* | 65.1% | -17.3% | -18.4% | -37.6% | 38.0
Clc1ccc(Cn2c(/C=C/c3ccco3)nc3ccccc32)cc1 | 215.6* | ? | -24.5% | 28.2µM* | ? | 187.4*
Cc1cc(-c2nnc(CCC(=O)N3CCN(Cc4cccc(F)c4)CC3)o2)c(C)o1 | 19.0* | -28.1% | -2.5% | ? | ? | 42.3*
CCCC(C)NC(=S)NC(=O)c1cc(S(=O)(=O)N2CCOCC2)ccc1C (stereo not given) | -3.7 | ? | 6.7% | -22.7% | ? | 23.1
